# Results published in publication PMC7862700, “An all-to-all approach to the identification of sequence-specific readers for epigenetic DNA modifications on cytosine”.
# How the values were obtained:
# Test in all cases: DAPPL (digital affinity profiling via proximity ligation, sequencing); 10 mM Tris-HCl pH 7.5, 50 mM NaCl, 1 mM DTT, 4% glycerol, room temperature, 30 min; GST-TFs on glutathione beads, 16-mer random dsDNA library, 0.1% formaldehyde crosslink after washing; high values mean tight binding
# [1] = target: T1, FEV (Homo sapiens, UniProt Q99581 1-238); details: protein: recombinant; tags: N-terminal GST; dsDNA, one strand shown
# T1 sequence: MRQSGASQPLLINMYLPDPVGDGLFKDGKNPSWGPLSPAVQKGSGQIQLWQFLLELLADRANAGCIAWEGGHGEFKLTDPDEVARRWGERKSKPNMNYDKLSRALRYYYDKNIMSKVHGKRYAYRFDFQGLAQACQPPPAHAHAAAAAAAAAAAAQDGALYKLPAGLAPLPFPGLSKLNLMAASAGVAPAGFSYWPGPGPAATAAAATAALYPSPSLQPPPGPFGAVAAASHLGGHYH
# In short: (§1)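 Human transcription factors carrying a GST fusion were produced in yeast, bound to glutathione beads, tagged with DNA barcodes and pooled together with a tag-only sample. Each pool was held with 200 nmole of a random double-stranded 16-mer DNA library in Tris/NaCl/DTT/glycerol buffer for 30 min at room temperature, then washed, crosslinked in 0.1% formaldehyde, proximity-ligated with BsaI/T4 ligase (1 h, 37 °C), PCR-amplified and sequenced on an Illumina NextSeq500. Binding signal is the read frequency of each hexamer for a given factor divided by its frequency in the tag-only sample.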
# [2] = target: ETV5 (Homo sapiens, UniProt P41161 1-510); details: protein: recombinant; tags: N-terminal GST; dsDNA, one strand shown
# Sequence of ETV5 (P41161 whole entry): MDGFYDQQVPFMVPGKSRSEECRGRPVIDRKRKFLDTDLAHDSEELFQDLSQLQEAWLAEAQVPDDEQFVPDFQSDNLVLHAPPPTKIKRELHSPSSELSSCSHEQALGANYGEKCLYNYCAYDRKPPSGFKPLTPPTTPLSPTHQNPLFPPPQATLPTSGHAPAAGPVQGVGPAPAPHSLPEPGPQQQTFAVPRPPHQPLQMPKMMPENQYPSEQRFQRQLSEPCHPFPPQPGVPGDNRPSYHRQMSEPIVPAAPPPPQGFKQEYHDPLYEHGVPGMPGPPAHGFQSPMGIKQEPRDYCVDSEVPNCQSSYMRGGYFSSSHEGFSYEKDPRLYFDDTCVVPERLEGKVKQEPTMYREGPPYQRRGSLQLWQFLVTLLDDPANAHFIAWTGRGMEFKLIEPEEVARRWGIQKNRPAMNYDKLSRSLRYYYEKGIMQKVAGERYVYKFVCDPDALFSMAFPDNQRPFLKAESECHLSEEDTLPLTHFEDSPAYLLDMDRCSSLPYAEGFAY
# In short: as §1
# [3] = target: HSF1 (Homo sapiens, UniProt Q00613 1-529); details: protein: recombinant; tags: N-terminal GST; chain copies: 3; dsDNA, one strand shown
# Sequence of HSF1 (Q00613 whole entry): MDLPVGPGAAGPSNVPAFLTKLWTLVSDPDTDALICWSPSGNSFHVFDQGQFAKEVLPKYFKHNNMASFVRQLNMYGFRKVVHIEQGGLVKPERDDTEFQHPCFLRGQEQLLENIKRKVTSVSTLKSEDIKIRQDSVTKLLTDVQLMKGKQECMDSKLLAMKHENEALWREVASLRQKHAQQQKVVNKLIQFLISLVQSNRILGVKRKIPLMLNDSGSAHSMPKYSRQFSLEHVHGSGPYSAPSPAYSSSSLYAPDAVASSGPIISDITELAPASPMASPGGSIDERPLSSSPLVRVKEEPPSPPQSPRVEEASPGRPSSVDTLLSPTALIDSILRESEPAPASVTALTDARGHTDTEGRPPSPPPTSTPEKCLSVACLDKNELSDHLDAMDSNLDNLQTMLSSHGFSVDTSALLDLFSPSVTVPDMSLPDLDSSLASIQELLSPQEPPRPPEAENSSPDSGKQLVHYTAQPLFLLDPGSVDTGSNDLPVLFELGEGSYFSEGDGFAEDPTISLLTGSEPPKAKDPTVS
# In short: as §1
# [4] = target: T2, SPIC (Homo sapiens, UniProt Q8N5J4 1-248); details: protein: recombinant; tags: N-terminal GST; dsDNA, one strand shown
# T2 sequence: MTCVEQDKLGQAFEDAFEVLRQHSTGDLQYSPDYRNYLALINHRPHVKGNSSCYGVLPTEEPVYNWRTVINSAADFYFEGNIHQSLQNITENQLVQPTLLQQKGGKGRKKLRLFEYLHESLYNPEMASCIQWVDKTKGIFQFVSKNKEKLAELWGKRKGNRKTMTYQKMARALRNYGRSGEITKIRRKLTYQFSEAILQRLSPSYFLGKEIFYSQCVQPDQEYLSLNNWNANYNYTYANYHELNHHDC
# In short: as §1
# [5] = target: ELF4 (Homo sapiens, UniProt Q99607 1-663); details: protein: recombinant; tags: N-terminal GST; dsDNA, one strand shown
# Sequence of ELF4 (Q99607 whole entry): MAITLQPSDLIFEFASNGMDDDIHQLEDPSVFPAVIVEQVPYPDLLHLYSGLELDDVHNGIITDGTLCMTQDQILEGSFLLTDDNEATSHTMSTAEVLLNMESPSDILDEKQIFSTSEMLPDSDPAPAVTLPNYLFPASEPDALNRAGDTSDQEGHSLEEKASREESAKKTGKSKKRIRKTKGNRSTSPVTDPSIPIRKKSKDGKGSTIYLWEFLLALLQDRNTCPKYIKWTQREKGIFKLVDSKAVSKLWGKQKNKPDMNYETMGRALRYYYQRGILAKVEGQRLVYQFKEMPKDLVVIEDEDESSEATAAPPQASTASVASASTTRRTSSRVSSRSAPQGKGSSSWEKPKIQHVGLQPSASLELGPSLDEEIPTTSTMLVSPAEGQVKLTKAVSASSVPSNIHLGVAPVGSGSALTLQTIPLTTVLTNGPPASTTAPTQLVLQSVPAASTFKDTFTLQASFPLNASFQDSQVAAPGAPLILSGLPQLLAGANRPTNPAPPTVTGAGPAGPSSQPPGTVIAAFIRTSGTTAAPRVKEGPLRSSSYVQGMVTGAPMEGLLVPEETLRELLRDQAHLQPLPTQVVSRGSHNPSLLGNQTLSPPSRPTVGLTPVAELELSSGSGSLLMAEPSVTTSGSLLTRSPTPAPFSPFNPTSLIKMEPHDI
# In short: as §1
# [6] = target: T3, ELK4 (Homo sapiens, UniProt P28324-2 1-405); details: protein: recombinant; tags: N-terminal GST; dsDNA, one strand shown
# T3 sequence: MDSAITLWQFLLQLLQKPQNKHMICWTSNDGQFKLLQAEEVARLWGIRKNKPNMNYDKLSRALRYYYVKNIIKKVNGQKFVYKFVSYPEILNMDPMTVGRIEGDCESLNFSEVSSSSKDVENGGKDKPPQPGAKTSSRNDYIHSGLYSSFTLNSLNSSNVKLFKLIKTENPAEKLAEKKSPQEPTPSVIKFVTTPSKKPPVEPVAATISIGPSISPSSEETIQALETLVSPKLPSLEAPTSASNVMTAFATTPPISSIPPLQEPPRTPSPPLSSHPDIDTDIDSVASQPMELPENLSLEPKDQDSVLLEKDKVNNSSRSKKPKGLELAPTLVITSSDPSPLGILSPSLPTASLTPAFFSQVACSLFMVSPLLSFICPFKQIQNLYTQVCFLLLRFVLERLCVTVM
# In short: as §1
# [7] = target: T4, ETV2 (Homo sapiens, UniProt O00321 1-342); details: protein: recombinant; tags: N-terminal GST; dsDNA, one strand shown
# T4 sequence: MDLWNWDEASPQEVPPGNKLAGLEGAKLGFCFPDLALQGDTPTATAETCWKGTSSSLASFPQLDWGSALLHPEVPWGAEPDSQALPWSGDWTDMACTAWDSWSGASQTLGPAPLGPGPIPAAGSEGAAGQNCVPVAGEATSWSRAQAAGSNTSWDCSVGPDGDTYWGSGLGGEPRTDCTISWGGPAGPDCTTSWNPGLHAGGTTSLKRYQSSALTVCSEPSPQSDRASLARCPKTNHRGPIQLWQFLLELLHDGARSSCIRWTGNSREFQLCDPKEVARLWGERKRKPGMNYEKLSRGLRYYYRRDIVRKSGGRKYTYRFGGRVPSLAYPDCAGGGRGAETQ
# In short: as §1
# [8] = target: T5, ELF3 (Homo sapiens, UniProt P78545 1-371); details: protein: recombinant; tags: N-terminal GST; dsDNA, one strand shown
# T5 sequence: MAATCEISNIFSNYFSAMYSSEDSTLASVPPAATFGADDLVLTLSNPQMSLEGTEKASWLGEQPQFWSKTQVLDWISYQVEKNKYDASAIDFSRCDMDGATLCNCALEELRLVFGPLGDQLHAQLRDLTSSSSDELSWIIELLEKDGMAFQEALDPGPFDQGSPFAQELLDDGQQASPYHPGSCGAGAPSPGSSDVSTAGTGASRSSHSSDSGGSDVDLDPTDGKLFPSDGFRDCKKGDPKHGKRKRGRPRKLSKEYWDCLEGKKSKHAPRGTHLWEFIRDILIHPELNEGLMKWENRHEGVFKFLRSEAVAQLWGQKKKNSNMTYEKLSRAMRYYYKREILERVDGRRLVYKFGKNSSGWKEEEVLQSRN
# In short: as §1
# [9] = target: CRX (Homo sapiens, UniProt O43186 1-299); details: protein: recombinant; tags: N-terminal GST; dsDNA, one strand shown
# Sequence of CRX (O43186 whole entry): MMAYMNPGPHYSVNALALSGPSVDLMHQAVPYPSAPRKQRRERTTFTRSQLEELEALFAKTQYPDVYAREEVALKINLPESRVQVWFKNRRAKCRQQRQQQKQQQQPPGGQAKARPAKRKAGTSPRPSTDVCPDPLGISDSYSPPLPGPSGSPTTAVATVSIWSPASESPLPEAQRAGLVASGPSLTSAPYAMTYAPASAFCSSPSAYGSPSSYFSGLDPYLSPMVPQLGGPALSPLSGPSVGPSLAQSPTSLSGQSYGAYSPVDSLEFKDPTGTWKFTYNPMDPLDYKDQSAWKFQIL
# In short: as §1
sequence,measurement,setting,value
CCTCCT,binding signal,[1],"1.46 fold enrichment (6-mer frequency, TF over GST control)"
same,binding signal,[2],"1.59 fold enrichment (6-mer frequency, TF over GST control)"
same,binding signal,[3],"1.3 fold enrichment (6-mer frequency, TF over GST control)"
same,binding signal,[4],"1.47 fold enrichment (6-mer frequency, TF over GST control)"
same,binding signal,[5],"1.66 fold enrichment (6-mer frequency, TF over GST control)"
same,binding signal,[6],"1.61 fold enrichment (6-mer frequency, TF over GST control)"
same,binding signal,[7],"1.45 fold enrichment (6-mer frequency, TF over GST control)"
same,binding signal,[8],"1.2 fold enrichment (6-mer frequency, TF over GST control)"
same,binding signal,[9],"1.32 fold enrichment (6-mer frequency, TF over GST control)"
